In PubChem BioAssay AID504766 (The Scripps Research Institute Molecular Screening Center, 2011):
The whole screen tested about 340,000 compounds, of which about 3,400 (1%) were called active.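 The calls were made as follows: active = inhibition above the mean over all tested compounds plus 3 SD (cut at about 4.2% in these data); inactive = the rest.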 The full list was thinned out, with actives kept by preference.

Target: Nuclear receptor subfamily 0 group B member 1 (Homo sapiens) (UniProt P51843)
Assay: relief of DAX1 transcriptional repression – cell-based, HEK293, Gal4-DAX1, luciferase luminescence, primary screen (AID 504766);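 also: 0% = DAX1-transfected cells with DMSO and 100% = empty-vector control cells with DMSO; inhibition shows as a rise in luminescence from relieved DAX1 repression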
Conditions: HEK293 Gal4-DAX1 luciferase reporter, at 6.75 µM, active compounds read high

Sequence of Nuclear receptor subfamily 0 group B member 1 (Homo sapiens) (P51843 207-470 limits assumed): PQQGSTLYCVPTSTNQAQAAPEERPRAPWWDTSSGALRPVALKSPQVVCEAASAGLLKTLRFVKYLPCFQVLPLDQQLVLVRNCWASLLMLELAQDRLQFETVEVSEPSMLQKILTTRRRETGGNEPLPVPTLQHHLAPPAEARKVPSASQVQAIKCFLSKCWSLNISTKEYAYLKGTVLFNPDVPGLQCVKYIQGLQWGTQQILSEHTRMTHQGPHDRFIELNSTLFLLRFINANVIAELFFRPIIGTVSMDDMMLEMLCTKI

inhibition, active:
COc1ccc(C2Nc3ccccc3C(=O)N2c2ccc(Cl)cc2)cc1Cn1cc([N+](=O)[O-])cn1 (configuration not stated) 4.6%
Cc1ccc(NC(=O)N2CCC(O)(c3cccnc3)CC2)cc1 4.28%
C=CCOc1ccccc1NC(=O)CN1C(=O)CNC1=O 4.47%
O=C(N/N=C/c1ccc([N+](=O)[O-])cc1)c1c[nH]c2ccccc12 5.39%
O=C(NC1CCCC1)c1cc(-c2ccccc2)on1 5.49%
CN1CCc2c(sc3c2c(NCc2ccco2)nc2nnnn23)C1 5.18%
Cn1c2c(c(=O)n(C)c1=O)C(c1cccc(F)c1)C(C#N)=C(N)O2 (configuration not stated) 5.95%
NC(=O)C1CCCN(CC(=O)N2CCN(c3ccccc3)CC2)C1 (configuration not stated) 6.46%
CN(C)/C=C(/C(=O)c1ccc(F)cc1)S(=O)(=O)c1ccc(F)cc1 7.15%
COc1c(N2CCN(C(=S)Nc3ccccc3F)C(C)C2)c(F)cc2c(=O)c(C(=O)O)cn(C3CC3)c12 (configuration not stated) 4.24%
Cc1ccc(CSc2nsc(C)c2C#N)cc1 4.45%
O=C(CSC(=S)N1CCCCC1)c1c(F)cccc1F 8.18%
O=C(NCCCn1ccnc1)c1cc(-c2ccccc2)on1 4.72%
O=C(c1ccco1)N1CCN(Cc2cccc(C(F)(F)F)c2)CC1 4.58%
Cc1ccc(S(=O)(=O)N2CCN(C(=O)CCC(=O)NC3CCCc4ccccc43)CC2)cc1 (configuration not stated) 4.27%
Cc1nc2cc3c(cc2s1)OCO3 5.8%
CC1=C(C)CC(C(=O)NC(C)CCc2ccccc2)C(C(=O)O)C1 (configuration not stated) 4.67%
CC1C/C(=N/NC(=O)c2cccs2)CC(C)(C)C1 (configuration not stated) 5.93%
Cc1cccc(Nc2nc(-c3ccccc3)cs2)n1 7.24%
CC(=O)NC(Cc1c[nH]c2ccccc12)C(=O)O (configuration not stated) 9.87%

inhibition, inactive:
O=C1CC[C@@H](C(=O)N2CSC[C@@H]2C(=O)Nc2ccc(C(F)(F)F)cc2)N1 0.12%
c1ccc(-c2ccc3c(c2)NC(C2Nc4cc(-c5ccccc5)ccc4O2)O3)cc1 (configuration not stated) -0.52%
CCc1cc(C(=O)N(CC)CC(=O)Nc2c(F)cccc2F)sc1C 1.94%
CCCCCCNC(=O)O[C@H]1CN(C(=O)OC(C)C)N(C(=O)OC(C)C)[C@@H]2CN(S(=O)(=O)c3ccc(C)cc3)C[C@]12O 0.72%
CCc1nnc(NC(=O)c2ccco2)s1 1.93%
Cn1c(COc2ccc(Cl)cc2)nc2ccccc2c1=O 0.73%
C[C@H](CO)N1C[C@H](C)[C@@H](CN(C)C(=O)c2cnccn2)Oc2ncc(Br)cc2C1=O -0.09%
O=C(NCCN1CCOCC1)C1CCN(S(=O)(=O)c2ccccc2)CC1 4.19%
C=CCn1nc(C(=O)OCC)cc1-c1sc(NC(=O)c2ccccc2)nc1C -1.54%
CCCN(C(=O)CSc1nnc(N)s1)c1c(N)n(Cc2ccccc2)c(=O)[nH]c1=O -2.02%
Cc1cc(Cl)ccc1C(=O)C1CCCN(C(=O)c2ccc3c(c2)OCO3)C1 (configuration not stated) 0.21%
CCCc1c(C)nc2scc(-c3ccc(Cl)cc3)n2c1=O 1.4%
COc1ccc(NC(=O)C[C@H]2C(=O)N(CCc3ccccc3)C[C@@H]2C)cc1 0.1%
COc1cc(OC)c(C(=O)NC2CC(C)(C)NC(C)(C)C2)cc1OC 0.81%
COc1ccc(C2Nc3ccccc3C(=O)N2c2ccc(F)cc2)cc1Cn1nnc2ccccc21 (configuration not stated) -0.72%
CCSc1nc2sc3c(c2c(=O)n1-c1ccc(C)cc1)CCN(C)C3 0.31%
CSC1=NN(c2ccccc2)CN(c2ccccc2)N1C 0.33%
O=C(Nc1ncccc1O)c1ccc(S(=O)(=O)N2CCCCCC2)cc1 1.6%
CC(=O)c1ccc(OCC(=O)N(C)C2CCS(=O)(=O)C2)cc1 (configuration not stated) -0.31%
C[C@@H]1CN([C@@H](C)CO)C(=O)c2cc(Br)cnc2O[C@@H]1CN(C)C(=O)C1CCCCC1 1.82%
CCOc1ccc(NC(=O)c2cc(C)nc3ccccc23)cc1 0.49%
COc1cccc(NC(=O)CN(C)C(=O)c2cc(Cl)nc3ccccc23)c1 -0.56%
CC1=C(C(=O)N(C)C)CC(CC(=O)NCCN2CCOCC2)C(=O)N1Cc1ccccc1 (configuration not stated) 0.86%
CC(C)CC1C(=O)N(Cc2cn(Cc3ccco3)nn2)CCS(=O)(=O)N1Cc1ccc(-c2ccc(Cl)c(Cl)c2)cc1 (configuration not stated) -1.34%
O=C(c1ccncc1)N1CCN(S(=O)(=O)c2cccc([N+](=O)[O-])c2)CC1 0.88%
COc1ccc(C(=O)NNC(=O)c2cnccn2)cc1[N+](=O)[O-] 1.76%
CC1=C(C(=O)N2CCOCC2)CC(CC(=O)NCCN2CCOCC2)C(=O)N1CCC1=CCCCC1 (configuration not stated) 1.93%
Cn1c(=O)c([N+](=O)[O-])c(Oc2ccccc2)c2ccccc21 1.91%
N/C(=N\OC(=O)c1ccc([N+](=O)[O-])cc1)c1ccccn1 0.14%
COC(=O)C[C@H]1C[C@@H]2c3cc(N(C)C)ccc3O[C@@H]2[C@H](CO)O1 1.14%
O=C(CN1CCCSc2ccccc21)N1CCN(S(=O)(=O)c2ccccc2)CC1 0.49%
O=C1NC(Cc2ccccc2)c2nc3ccc(Br)cc3c(=O)n2-c2cc3ccccc3cc21 (configuration not stated) 0.19%
COc1ccc(C(=O)NCC2CCCO2)cc1S(=O)(=O)NCc1ccc(Cl)cc1 (configuration not stated) 0%
O=C(Nc1ccc2oc(-c3ccccc3F)nc2c1)c1ccco1 2.35%
CC(Sc1nnnn1C1CCCCC1)C(=O)O (configuration not stated) -0.46%
Cn1c(=O)n(C)c2cc(/C=N/NC(=O)c3cccc(Br)c3)ccc21 -2.01%
O=C(NCCc1ccco1)c1ccc(OCc2cn3ccccc3n2)cc1 0.65%
COc1ccc(C(C)(C)C)cc1NC(=O)CN(C)C1=NS(=O)(=O)c2ccccc21 0.35%
CCCCOC(=O)c1[nH]c(C)c(C(=O)OC)c1C 2.23%
CC1CCN(c2ccc3c(c2)S(=O)(=O)c2cc(C(=O)O)ccc2C3=O)CC1 -0.21%
CN(Cc1ccccc1)C(=O)c1ccc(COc2ccccc2)cc1 0.19%
COc1ccc(Cl)cc1NC(=O)CN(C)C(=O)c1cn(-c2ccccc2)nc1-c1cccs1 -0.65%
CCN1CCCC1CNC(=O)c1ccc2c(c1)NC(=O)/C(=C\c1ccccc1F)S2 (configuration not stated) 1.21%
Cc1ccc(S(=O)(=O)N2C[C@H]3n4c(=O)ccc(=O)n4C[C@H](OC(=O)NC4CCCC4)[C@@]3(O)C2)cc1 0.12%
CC1(C)CC(=O)C/C(=N\NC(=O)c2cccs2)C1 -0.39%
COc1ccc(CN2C[C@H]3CON(C)[C@H]3C[C@H]2c2ccc(-c3cccc(F)c3)cc2)cc1 1.13%
CC(C)CCOc1ccc(C(=O)Nc2cc(S(=O)(=O)N3CCOCC3)ccc2N2CCOCC2)cc1 1.57%
Cc1ccccc1OS(=O)(=O)c1cccc([N+](=O)[O-])c1 1.42%
Cc1ccc(N2CC(C(=O)Nc3ccc(S(=O)(=O)N4CCCC4)cc3)CC2=O)cc1C (configuration not stated) -0.34%
Cc1cc(C)nc(NC(=O)c2cccc([N+](=O)[O-])c2)c1 0.73%
COc1ccc(-c2ccc(CN3C(CC(C)C)C(=O)N(Cc4cn(CC5CCCCC5)nn4)CCS3(=O)=O)cc2)cc1 (configuration not stated) 1.23%
c1ccc(Cn2nnc3c(NCC4CC4)ncnc32)cc1 1.59%
S=C1NC(c2ccccc2)=NCN1c1ccc(Br)cc1 -1.46%
O=S1(=O)CCN(C2CCCCCCCCCCC2)CC1 -0.26%
O=C(CN1C(=O)NC2(CCc3ccccc32)C1=O)NC1CCCCC1 (configuration not stated) -0.26%
Clc1ccc(-c2cc(COc3ccccc3)no2)cc1Cl 0.18%
CC1=C(C(=O)N(C)C)CC(CC(=O)NCCc2ccccn2)C(=O)N1CCC1=CCCCC1 (configuration not stated) 1.44%
Cc1ccc(CN(C)C[C@@H]2OCc3cnnn3CCCC(=O)N([C@@H](C)CO)C[C@H]2C)cc1 0.34%
O=C(NCC(=O)N(c1ccccc1)C(C(=O)NCC1CCCO1)c1ccccc1)c1cccs1 (configuration not stated) -0.74%
CC(C)CC(=O)N/C(N)=N/c1nc2ccccc2s1 0.77%
Cc1cccc(C(=O)C(O)(c2ccccc2)C2CCCCC2=O)c1 (configuration not stated) 0.38%
Cc1ccnc(SC2CC(=O)N(c3ccccc3)C2=O)n1 (configuration not stated) 2.33%
C[C@H]1CN([C@@H](C)CO)C(=O)CCCn2cc(nn2)CO[C@@H]1CN(C)S(=O)(=O)c1ccc(-n2cccn2)cc1 2.41%
O=S(=O)(c1ccc(NC(=S)NN=C(C2CC2)C2CC2)cc1)N1CCOCC1 -0.03%
CC(=O)NN1C(=O)c2ccccc2NC1c1ccccc1 (configuration not stated) -1.71%
CN1CCn2cnc(C(=O)NCC(=O)OC(C)(C)C)c2C1=O 0.48%
C[C@H](CO)N1C[C@H](C)[C@@H](CN(C)C(=O)C2CCCCC2)OCc2cnnn2CCCC1=O 0.86%
